SMILES strings stand for the structures. “And” between values parts separate entries of the source, which are not always exact repeats. Equal entries are not always repeated. In all, about 220,000 compounds went through this assay and about 2,000 (0.91%) were called active. Another 2% or so got no clear call; they are omitted. These entries were drawn from the full list. Entries with a potency or affinity are not part of this list. Unmarked numbers belong to inactive results. Rule as the data show it: inconclusive = inhibition above about 80% without an active follow-up result; inactive = below that; test concentration not stated here.

The assay in a line: M. tuberculosis H37Rv growth inhibitors, H37Rv strain (AID 1626).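 Also: bacteria incubated seven days before Alamar blue readout; 0% = bacteria only wells and 100% = bacteria with antibiotic wells.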 The following applies: stronger effect = higher value, concentration not given here.
As for `O=C(O)c1ccc(-c2noc(-c3cccc(F)c3)n2)cc1`, the inhibition (usually the change of the read-out against control, counted positive when it falls) was -9.57%. Take `COc1ccc2[nH]c(=O)c(CN(CCCN3CCOCC3)C(=O)NCc3ccccc3)cc2c1`: the inhibition was 6.13%.

Consider `COc1cc(NC(=O)CSc2nnc(Cn3nnc4ccccc43)n2C)cc(OC)c1`, for which the inhibition is 3.53%. As for `CCCCN(C)CCC(=O)Nc1ccc(OC)cc1OC`, the inhibition is -13.6%.

Take `Cc1ccccc1Nc1cc(C(=O)NCC2CCCO2)c2ccccc2n1` (stereo unspecified): the inhibition was 5.9%. Next, `CCOC(=O)N1CCN(C(=S)Nc2cccc(C)c2)CC1`: -4.85%. The value for `COc1ccc(C(=O)Nc2ccc(NC(=O)c3cccs3)cc2)cc1Cl` was -14.7%; that for `CC(=O)Nc1ccc(C(=O)N/N=C/c2ccc(F)cc2)cc1` was 7.2%; that for `Cc1ccsc1C(C(=O)NC1CCCCC1)N(C(=O)c1csnn1)C1CC1` (stereo unspecified) was -8.93%.

Take `COC(=O)CSc1nc(-c2ccccc2)nc2ccccc12`: the inhibition is 5.34%.

On to `COC(=O)CSc1cnc2ccccc2n1`, for which the inhibition is -1.39%. The value for `Cc1ccc(-n2c(C)nn(CCOc3ccccc3)c2=O)cc1` was 6.33%; that for `CN(C)C(/C=C/Nc1cccc([N+](=O)[O-])c1)=C(C#N)C#N` was -7.29%. For the compound `CCN(CC)c1nc(Oc2ccc(=O)[nH]n2)nc(N2CCOCC2)n1`, the inhibition is 0.81%. For the compound `Cc1ccccc1NC(=O)NC(C)(C)CC(C)(C)C`, the inhibition is -4.38%. As to `COc1cccc(C(C(=O)NC(C)(C)C)N(CC(C)C)C(=O)CCC(=O)Nc2cc(C)on2)c1OC` (stereo unspecified), the inhibition is -4.52%. Take `O=C(c1ccc(NC2=NC3CS(=O)(=O)CC3S2)cc1)N1CCN(C(=O)c2ccco2)CC1` (stereo unspecified): the inhibition is -2.98%. The value for `OCC1(Cc2cccc(C(F)(F)F)c2)CCN(Cc2cc(F)cc(F)c2)CC1` was 1.35%. The value for `Cc1ccc(-n2cc(CN3CCC(CO)(Cc4ccccc4)CC3)cn2)cc1` was 0.885%; that for `O=C(CCN1C(=O)c2ccccc2C1=O)C1=NN[C@@H]2C(=O)N(c3ccc4c(c3)OCO4)C(=O)[C@H]12` was -4.07%. `COc1ccc(CN(CC2CCCO2)C(=O)c2cc3sccc3n2C)c(OC)c1` (stereo unspecified): the inhibition is -12%. Regarding `CC1(C)Cc2c(sc3c2c(=O)n(-c2cccc(Cl)c2)c(=O)n3CC(N)=O)CO1`, the inhibition was -12.2%.

With `CCOC(=O)C1=CN(Cc2ccc(OC)cc2)C=C(C(=O)OCC)C1c1cccs1`, the inhibition was -0.52%. With `Cc1cc(Nc2ccc(C)c(Cl)c2)nc(N2CCOCC2)n1`, the inhibition is 12.8%. The value for `O=C(Nc1ccc2c(c1)OCCO2)c1ccccc1F` was 6.75%. The value for `Cc1cc(C(=O)Nc2ccc3c(c2)OCCO3)c2ccccc2n1` was -3.31%; that for `O=C(Nc1ccc2oc(-c3ccccc3Cl)nc2c1)c1ncn[nH]1` was 6.26%; that for `Cc1[nH]nc(NNC(=O)c2ccccc2)c1[N+](=O)[O-]` was -6.74%.

`O=C1NC(=O)N(c2ccccc2)C(=O)/C1=C/C=C/c1ccco1`: the inhibition was -5.19%. Next, `O=C1NC(=O)N(c2ccccc2)C(=O)/C1=C\C=C\c1ccccc1`: -3.04%; `CN1C(=O)OC2(C)CCc3ccccc3C12C` (stereo unspecified): -7.1%. Next, `CNc1nc(C)nc(-n2nc(C)cc2C)n1`: 6.41%; `CC(C)Nc1nc(NC(C)C)nc(Nn2cnnc2)n1`: -7.25%. Take `Cc1cc(NCCO)nc(-n2nc(C)cc2C)n1`: the inhibition was 8.23%.

Turning to `Cc1cc(C)n(-c2nc(N(C)C)nc(N(C)C)n2)n1`, the inhibition was -2.29%. Consider `CC(=O)c1nnn(-c2nc(N)nc(N(c3ccccc3)c3ccccc3)n2)c1C`, for which the inhibition was 3%. In the case of `Cc1cc(C)n(-c2nc(Nc3ccccc3)nc(-n3nc(C)cc3C)n2)n1`, the inhibition is -2.93%. For `Cc1ccccc1Nc1nc(N)nc(CCl)n1`, the inhibition was 77.4%. For the compound `Cc1cc(C)n(-c2nc(C)nc(N)n2)n1`, the inhibition was -4.82%.

Regarding `CCC1CCc2c(sc(NC(=O)C3c4ccccc4Oc4ccccc43)c2C(N)=O)C1` (stereo unspecified), the inhibition was 5.29%. For the compound `O=C(NC(=S)NCC1CCCO1)c1ccc(Cl)cc1` (stereo unspecified), the inhibition was 2.47%. For `O=C(NCc1ccccc1)c1onc(CSc2ccccc2)c1C(=O)NCC1CC1`, the inhibition is -10.4%.

With `CC(C)c1nnc(NC(=O)CSc2nnc(-c3ccco3)o2)s1`, the inhibition is -0.02%. The value for `O=C(Cn1c(=O)n(-c2ccccc2)c(=O)c2sccc21)NCc1ccccc1` was -8%; that for `CN(C)S(=O)(=O)c1cccc(C(=O)NCC2CCCO2)c1` (stereo unspecified) was 4.28%; that for `CC(=O)c1c(C)[nH]c(C(=O)NCc2cccc(Cl)c2)c1C` was -6.84%. Consider `Cc1nnc(Sc2cc(C(=O)NCc3ccco3)c3ccccc3n2)s1`, for which the inhibition was 0.09%.

For the compound `CC(C)Nc1nc(-c2ccccc2)nc(-n2ccnc2)n1`, the inhibition was 8.64%. For `Cc1cc(C)n(-c2nnc(NC(C)(C)C)nn2)n1`, the inhibition is -8.78%.

With `Cc1cc(C)n(-c2nnc(NCc3ccc(Cl)cc3)nn2)n1`, the inhibition is 8.99%.

For the compound `CCCCNc1nc(-c2ccccc2)nc(-n2ccnc2)n1`, the inhibition was 1.24%. In the case of `Cc1sc2nc(CN3CCCC3)nc(N3CCN(C(=O)c4ccco4)CC3)c2c1C`, the inhibition is -1.07%.

`Cc1ccccc1CC1(CO)CCCN(Cc2ccc(C#CC(C)(C)O)cc2)C1` (stereo unspecified): the inhibition was 8.42%. Next, `COc1cccc(CN2CCC(C(=O)N3CCN(c4ccccc4F)CC3)CC2)c1`: -8.97%. For `CCOC(=O)c1cccc(NC(=O)N[C@@H](C)C(=O)OC)c1`, the inhibition is -9.35%. With `COc1ccc(-c2cn(-c3ccc(Br)cc3)c3[n+]2CCS3)cc1`, the inhibition is 5.88%. `CC(=O)c1ccc(-n2cc(-c3ccc(C(C)(C)C)cc3)[n+]3c2SCCC3)cc1`: the inhibition was 40.7%. Next, `N#Cc1c(/N=C/C=C/c2ccccc2)sc2c1CCCC2`: -4.34%. Next, `Cc1cccc(OCC2=NS(=O)(=O)c3ccccc3N2)c1`: -21.3%; `CCCCOC(=O)c1ccc(NC(=O)CSc2nncn2C)cc1`: 53.2%; `Cc1cc(C)nc(SCC(=O)Nc2nc(-c3ccccc3)c(-c3ccccc3)o2)n1`: 5.45%. Next, `Cn1nnnc1SCC(=O)Nc1ccccc1-c1ccccc1`: 36.5%; `Cn1nnnc1SCC(=O)Nc1ccc(Oc2ccccc2)cc1`: 57.4%; `COc1ccc(NC(=O)CSc2nnnn2C)cc1`: -5.32%. As for `CCOC(=O)c1ccc(NC(=O)CSc2nnnn2CCCO)cc1`, the inhibition was 68.7%. In the case of `CCOC(=O)c1oc2ccc(S(=O)(=O)Nc3ccc4c(c3)n(C)c(=O)n4C)cc2c1C`, the inhibition is -1.98%. Next, `O=C1CCCC2=C1C(c1ccsc1)CC(=O)N2c1ccccc1F` (stereo unspecified): -5.2%; `CCN(CC)CCCNC(=O)c1ccccc1C`: -9.77%. Next, `O=C(c1ccccc1)N1CCC2(CC1)OCCO2`: -4.39%; `CCN=C1SC(C(=O)Nc2cccc(Cl)c2)CC(=O)N1CC` (stereo unspecified): 2.07%. `CN1CCN(C(=O)c2cc3nc(-c4ccccc4)cc(-c4ccccc4)n3n2)CC1`: the inhibition was 4.38%. For the compound `O=C(c1cc2nc(-c3ccccc3)cc(-c3ccccc3)n2n1)N1CCCC1`, the inhibition was -3%. With `CCCCn1c(=O)c(CCC(=O)OCC(=O)NC(=O)NCCC(C)C)nc2ccccc21`, the inhibition was -5.41%.

As for `On1nnc2ccc(C(F)(F)F)cc21`, the inhibition is 0.915%. Next, `S=C1NC2=C(CCCC2)C2(CCCCC2)N1`: 3.82%; `Cc1cccc(C)c1OCc1nc2ccccc2[nH]1`: -5.31%; `N=c1n(CCN2CCOCC2)c2ccccc2n1CC(=O)c1ccc(Cl)c(Cl)c1`: 17.4%. `N=c1n(CCN2CCCCC2)c2ccccc2n1CC(O)c1ccc(Cl)c(Cl)c1` (stereo unspecified): the inhibition is 57.5%. The value for `Cc1ccc2nc(/C(C#N)=C/c3ccc(-c4cccc([N+](=O)[O-])c4)o3)[nH]c2c1` was 1.74%; that for `Cc1ccc2nc(/C(C#N)=C\c3cc(O)ccc3[N+](=O)[O-])[nH]c2c1` was -7.37%. Next, `N#C/C(=C\c1ccc(OC(=O)c2cccs2)cc1)c1nc2ccccc2[nH]1`: 28.1%; `N#C/C(=C\c1ccc(OC(=O)c2ccc(Br)s2)cc1)c1nc2ccccc2[nH]1`: 66.1%; `CN(Cc1nc(Cc2cccc(C(F)(F)F)c2)no1)C1CC(C)(C)NC(C)(C)C1`: 4.06%. As for `COc1ccc(C(=O)NCC(=O)OCC(=O)NCCC2=CCCCC2)cc1`, the inhibition was 1.25%. Take `CCN(CC)S(=O)(=O)c1ccc(-c2nnc(SCC(N)=O)n2CC)cc1`: the inhibition was -3.31%.

With `CSc1ncc(CO)n1Cc1ccccc1`, the inhibition was -4.14%. The value for `O=C(O)c1ccc(CS(=O)(=O)Cc2ccccc2F)o1` was -18.6%. Consider `COc1ccc(-c2[nH]ncc2CN2CCCN(c3ccccc3)CC2)c(F)c1`, for which the inhibition is -1.64%. In the case of `COc1ccc(-c2[nH]ncc2CN2CCN(c3ccc(F)cc3)CC2)cc1`, the inhibition was -12.3%. Next, `Cn1cnc([N+](=O)[O-])c1Nc1cccc(O)c1`: -3.69%; `CC(=O)CSc1nc2ccc(Nc3nc(N4CCOCC4)nc(N4CCOCC4)n3)cc2s1`: 4.02%. As to `Cc1cccc(Nc2nc(NCc3ccco3)nc(N3CCOCC3)n2)c1`, the inhibition was -1.15%. The value for `COc1ccc(Nc2nc(NCc3ccco3)nc(N3CCOCC3)n2)cc1` was -1.04%. Regarding `O=C(CSc1nc2ccc(Nc3nc(N4CCCC4)nc(N4CCCC4)n3)cc2s1)NCc1ccco1`, the inhibition is 68.7%. Next, `O=C(Cn1cc[n+](Cc2ccccc2)c1)c1ccc([N+](=O)[O-])cc1`: 14%; `O=C(Cn1c[n+](CC(=O)c2ccc([N+](=O)[O-])cc2)cn1)c1ccc([N+](=O)[O-])cc1`: -5.51% and -5.64%.

The record behind these values is PubChem BioAssay AID1626 (SRMLSC, 2009).
